Gli-Sufu block: Gli-Sufu pathway antagonists, primary screen, luciferase luminescence, Sufu-KO-LIGHT cells, uHTS. inhibition, % at 5 µM. Sufu-KO-LIGHT fibroblasts, Gli luciferase reporter luminescence. AID 588413, 2011. 340,000 compounds, 0.74% hits;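 active = inhibition above about 55%, limit read from the data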
H9c2 protect: cardioprotection against H2O2-induced cell death, primary screen, uHTS, H9c2 cells, ATPLite luminescence | H9c2 cardiomyocytes, H2O2 injury protection, 2 h | protection from H2O2 cell death, % at 20 µM | 360,000 compounds, 0.63% hits | AID 588492, 2011;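 active = compounds giving at least 50% protection of heart cells from peroxide-induced death in the single-dose screen, raw or plate-pattern-corrected value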
COUP-TFII inh: NR2F2 transcriptional activity inhibitors, primary screen, cell-based, luciferase reporter, HEK293T, luminescence; COUP transcription factor 2 (Homo sapiens), P24468; HEK293T NGFI-A luciferase reporter; inhibition, % at 8.6 µM; 370,000 compounds, 0.7% hits;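 active = inhibition above a per-plate cutoff, mean inhibition of test wells between control levels plus 3 SD, cut at about 38% in these data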;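 also: cells cotransfected with COUP-TFII expression vector driving the NGFI-A reporter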
Target sequence (P24468 whole entry, looked up): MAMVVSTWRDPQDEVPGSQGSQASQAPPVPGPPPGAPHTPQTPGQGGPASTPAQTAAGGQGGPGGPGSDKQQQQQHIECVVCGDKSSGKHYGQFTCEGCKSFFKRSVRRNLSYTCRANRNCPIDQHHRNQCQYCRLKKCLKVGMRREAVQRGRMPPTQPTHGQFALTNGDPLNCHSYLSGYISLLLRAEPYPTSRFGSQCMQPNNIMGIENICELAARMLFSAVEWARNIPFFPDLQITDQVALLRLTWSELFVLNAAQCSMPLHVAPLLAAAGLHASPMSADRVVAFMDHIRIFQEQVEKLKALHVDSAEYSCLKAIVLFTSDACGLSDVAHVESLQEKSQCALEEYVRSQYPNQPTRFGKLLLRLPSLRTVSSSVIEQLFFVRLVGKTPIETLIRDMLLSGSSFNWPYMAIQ
FXN GAA850 act: FXN promoter activators, primary screen, cell-based, luciferase luminescence, HEK293 lucGAA850 | HEK293 lucGAA850 FXN promoter luciferase reporter, 24 h; percent of 10 µM SAHA response | activation, % at 6 µM | 360,000 compounds, 0.56% hits;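 active = activation above the average of all compounds screened plus 3 SD, cutoff fixed separately per campaign, cut at about 7.5% in these data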
SMARCA2 activ: SMARCA2 (BRM) function activators, primary screen, cell-based, luminescence, high throughput; 370,000 compounds, 1% hits; activation, % at 9.1 µM; MG213 cells, MMTV-luciferase reporter, dexamethasone, overnight; in the data active = activation above about 7.8%
GalR3 antag: GalR3 antagonists in HEK293 cells, primary screen, cell-based, fluorescence readout. Galanin receptor type 3 (Homo sapiens), O60755. HEK293 GalR3-CNG cAMP membrane potential fluorescence; galR3 body fused to GalR1 C-terminus. inhibition, % at 3 µM. 360,000 compounds, 0.44% hits. AID 651719, 2012;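 active = inhibition above the screen-wide average plus 3 SD, cut at about 13% in these data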;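 also: forskolin and galanin both at EC90 stimulate the cells; cAMP rise reported by CNG channel membrane potential dye signal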
GalR3 conf: GalR3 antagonist hit confirmation, cell-based, fluorescence, triplicate; shares compounds with GalR3 antag; HEK293 GalR3 CNG cAMP biosensor, membrane potential fluorescence; galR3 fused to GalR1 carboxy tail; challenged with forskolin and galanin at EC90; inhibition, % at 3 µM; 1,600 compounds, 59% hits; AID 652245, 2013;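 active = inhibition above the primary screen's cutoff, the mean inhibition of all screened compounds plus 3 SD, cut at about 13% in these data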
HEK-CNG parental: nonspecific cAMP agonists in parental HEK-CNG cells, counter-screen for GalR3 antagonist project, cell-based, fluorescence, high throughput. shares compounds with GalR3 antag. HEK293-CNG parental cells, cAMP membrane potential fluorescence; normalised: DMSO wells 0%, forskolin wells 100%. activation, % at 3 µM. 1,600 compounds, 10% hits; in the data active = activation above about 1.3%
VP16 Luc counter: Gal4-VP16 luciferase reporter inhibitors, counter-screen for COUP-TFII antagonist project, cell-based, luminescence, HEK293; shares compounds with COUP-TFII inh; inhibition, % at 8.5 µM; 2,500 compounds, 25% hits; in the data active = inhibition above about 13%
COUP-TFII conf: NR2F2 transcriptional activity inhibitors, confirmation, cell-based, luciferase reporter, HEK293, triplicate | shares compounds with COUP-TFII inh | HEK293 NGFI-A luciferase reporter, luminescence | inhibition, % at 8.5 µM | 2,500 compounds, 45% hits;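 active = mean inhibition over three repeats above a set limit taken from the earlier primary screen, cut at about 38% in these data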
Numbers stand for hits; – = inactive; · = no result shown. Only some compounds are listed: those with a hit (about 3.4% of all), similar ones and a draw of the others.

SMILES | Gli-Sufu block | H9c2 protect | COUP-TFII inh | FXN GAA850 act | SMARCA2 activ | GalR3 antag | GalR3 conf | HEK-CNG parental | VP16 Luc counter | COUP-TFII conf
CCN(CC)S(=O)(=O)c1ccc(NC(=O)c2ccc(N(C)S(C)(=O)=O)cc2)cc1 | – | – | 68 | – | – | 103 | 104 | – | – | 53
CCC/C=C/c1ccc(CN2C(C)C(=O)N(Cc3cn(CC4CCCCC4)nn3)CCS2(=O)=O)cc1 (centres undefined) | · | – | – | – | – | – | · | · | · | ·
COc1ccc(CN(C)C(=O)c2ccc(OCC(=O)Nc3cccc(C(F)(F)F)c3)c(OC)c2)cc1 | · | – | 64 | – | – | 18 | 85 | – | – | 48
Cn1c(=O)c2ccccc2n(Cc2ccccc2F)c1=O | – | – | – | – | – | – | · | · | · | ·
CCOC(=O)c1cnc2cc(-c3ccc(Br)cc3)nn2c1C | – | – | – | – | – | – | · | · | · | ·
O=C(Nc1cccc([N+](=O)[O-])c1)c1cc2ccccc2cc1O | – | – | 63 | – | – | 62 | 74 | – | – | –
C1=C(CCNc2ncnc3c2[nH]c2ccccc23)CCCC1 | 78 | – | 67 | – | – | 84 | 98 | 1.4 | – | 48
CC1(C)CC2CC(C)(CN2S(=O)(=O)c2ccc(C(=O)Nc3ccc(S(=O)(=O)N4CCOCC4)cc3)cc2)C1 (centres undefined) | · | – | 53 | – | – | 87 | 118 | – | – | 64
Cc1nc(NCCc2cnc[nH]2)c2oc3ccccc3c2n1 | – | – | – | – | – | – | · | · | · | ·
COc1ccc(C(C(=O)NCC2CCCO2)N(C(=O)c2snc(C(N)=O)c2N)c2ccc(C)cc2)cc1OC (centres undefined) | – | – | – | – | – | – | · | · | · | ·
Cc1oc(-c2ccc(Cl)cc2)nc1CS(=O)CC(=O)NCCCN1CCN(Cc2ccccc2)CC1 (centres undefined) | – | – | 62 | – | – | 69 | 110 | 2.0 | – | 65
C=C1CCN([C@@H](Cc2ccccc2)C(=O)NCCCc2ccccc2)S(=O)(=O)c2ccccc21 | – | – | – | – | – | – | · | · | · | ·
CCOC(=O)c1cc(-c2ccc(OC)cc2)n(CCC(=O)NC2CCN(Cc3ccccc3)CC2)c1C | – | – | – | – | – | – | · | · | · | ·
CCN(CC)S(=O)(=O)c1ccc(C(=O)Nc2ccc(Cc3ccncc3)cc2)cc1 | – | – | 51 | – | – | 34 | 76 | – | – | 56
COc1ccc(/C=C(/NC(=O)c2ccccc2)C(=O)NC2CCS(=O)(=O)C2)cc1 (centres undefined) | – | – | – | – | – | · | – | – | · | ·
CC(=O)c1sc(NC(=O)C=C(C)C)nc1C | – | – | – | – | – | – | · | · | · | ·
CC(NC(=O)CCCCCNC(=O)N1CCn2c1nc1ccccc12)c1ccccc1 (centres undefined) | – | – | – | – | – | – | · | · | · | ·
COc1ccc(NC(=O)C2Cc3c(-c4ccc5c(c4)OCO5)ccnc3O2)cc1OC (centres undefined) | · | – | 66 | – | – | 66 | 74 | – | – | 57
CC(C=NNC(=O)C(=O)NN=CC(C)=Cc1ccccc1)=Cc1ccccc1 | – | – | · | – | · | · | · | · | · | ·
